Laboratory results reported in PubChem BioAssay.
Some of the results follow. Activity calls are given as the source filed them. Unless noted, the rule behind the calls is not given here.

Tests used:
[1] = Apaf-1 inhibitors, single-dose retest, confirmation, biochemical, fluorescence, DEVD-Rh110, 20 µM (AID 504614;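 active = mean inhibition of at least 40% at 20 µM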;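 note: plate controls were DMSO wells for no effect and DEVD-CHO caspase inhibitor control wells for full effect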); settings: reconstituted apoptosome, caspase-3 DEVD-Rh110 fluorescence; at 20 µM; stronger effect = higher value
[2] = Rh110 fluorescence interference by putative Apaf-1 inhibitors, confirmation, artefact control for Apaf-1 inhibitor project, biochemical, 20 µM (AID 504615;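 active = signal rise of 40% or more at 20 µM, treated as a fluorescence artifact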); settings: quenched caspase reaction, at 20 µM, stronger effect = higher value
[3] = fluorescence interference of Apaf-1 inhibitor hits, dose response, artefact control for Apaf-1 inhibitor project (AID 588538); settings: fluorescence interference counterscreen, Apaf-1 assay format
[4] = inhibition of Brca1/Bard1 split-luciferase complementation, confirmation, counter-screen for Mdm2/MdmX interaction inhibitor project, luminescence, single concentration (AID 504668); settings: Brca1/Bard1 bimolecular luciferase complementation counterscreen, at 8 µM, stronger effect = higher value
[5] = Peg3 promoter reporter inhibitors, retest, confirmation, cell-based, HeLa, luciferase reporter, single concentration (AID 602417;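 active = at 20 µM dose, 40% or more inhibition averaged across four replicates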); settings: HeLa PEG-Prom luciferase reporter, luminescence, overnight; at 20 µM; stronger effect = higher value
PEG-3 [6] = target: PEG-3 (UniProt Q6IN02); test: Peg3 promoter luciferase inhibitors, potency, dose response, cell-based, HeLa, CREF/GAPDH counter-screen panel (AID 624167); settings: HeLa PEG-Prom luciferase reporter, overnight, CREF/GAPDH counter-screens; run 1, dose range 1, at 100 µM (top of the series)
Chain of PEG-3 (Q6IN02 whole entry, looked up): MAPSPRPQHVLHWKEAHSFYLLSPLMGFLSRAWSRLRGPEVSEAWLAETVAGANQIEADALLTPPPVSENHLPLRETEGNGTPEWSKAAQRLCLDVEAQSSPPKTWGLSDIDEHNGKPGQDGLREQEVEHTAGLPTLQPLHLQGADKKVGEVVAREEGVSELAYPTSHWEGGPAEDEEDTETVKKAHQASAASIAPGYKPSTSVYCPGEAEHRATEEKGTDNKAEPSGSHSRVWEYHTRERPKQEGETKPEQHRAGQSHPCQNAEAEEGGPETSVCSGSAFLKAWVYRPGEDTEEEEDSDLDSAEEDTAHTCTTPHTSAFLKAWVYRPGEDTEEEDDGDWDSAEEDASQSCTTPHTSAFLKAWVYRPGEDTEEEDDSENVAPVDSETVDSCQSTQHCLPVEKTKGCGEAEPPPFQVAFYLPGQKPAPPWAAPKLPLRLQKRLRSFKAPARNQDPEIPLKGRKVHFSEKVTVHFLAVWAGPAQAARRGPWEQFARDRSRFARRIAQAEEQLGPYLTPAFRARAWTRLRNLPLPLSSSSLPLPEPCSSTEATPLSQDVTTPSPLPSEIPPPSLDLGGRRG

PEG-3 [7] = target: PEG-3 (UniProt Q6IN02); test: as above; settings: HeLa PEG-Prom luciferase reporter, overnight, CREF/GAPDH counter-screens; run 2, dose range 1, at 100 µM (top of the series)
[8] = target: Sentrin-specific protease 8 (Homo sapiens) (UniProt Q96LD8); test: SENP8 protease inhibitors, retest, confirmation, biochemical, luminescence, single concentration (AID 488912;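 active = mean inhibition across replicates above about 50%, limit read from the data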); settings: Recombinant SENP8, Z-RLRGG-aminoluciferin luminescence, 60 min; at 12.5 µM; stronger effect = higher value
Chain of Sentrin-specific protease 8 (Homo sapiens) (Q96LD8 whole entry, looked up): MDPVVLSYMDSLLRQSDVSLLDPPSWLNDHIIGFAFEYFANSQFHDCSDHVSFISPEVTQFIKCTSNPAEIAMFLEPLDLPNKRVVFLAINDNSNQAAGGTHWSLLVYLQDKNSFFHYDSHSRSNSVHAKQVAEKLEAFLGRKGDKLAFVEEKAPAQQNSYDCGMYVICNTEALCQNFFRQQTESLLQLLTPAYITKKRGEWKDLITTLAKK

[9] = target: Sentrin-specific protease 6 (Homo sapiens) (UniProt Q9GZR1); test: SENP6 protease inhibitors, confirmation, biochemical, luminescence, single concentration (AID 488915;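 active = mean inhibition above about 50% in the one-dose retest, limit read from the data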); settings: recombinant SENP6, Z-RLRGG-aminoluciferin luminescence; at 12.5 µM; stronger effect = higher value
Chain of Sentrin-specific protease 6 (Homo sapiens) (Q9GZR1 628-1112 limits assumed): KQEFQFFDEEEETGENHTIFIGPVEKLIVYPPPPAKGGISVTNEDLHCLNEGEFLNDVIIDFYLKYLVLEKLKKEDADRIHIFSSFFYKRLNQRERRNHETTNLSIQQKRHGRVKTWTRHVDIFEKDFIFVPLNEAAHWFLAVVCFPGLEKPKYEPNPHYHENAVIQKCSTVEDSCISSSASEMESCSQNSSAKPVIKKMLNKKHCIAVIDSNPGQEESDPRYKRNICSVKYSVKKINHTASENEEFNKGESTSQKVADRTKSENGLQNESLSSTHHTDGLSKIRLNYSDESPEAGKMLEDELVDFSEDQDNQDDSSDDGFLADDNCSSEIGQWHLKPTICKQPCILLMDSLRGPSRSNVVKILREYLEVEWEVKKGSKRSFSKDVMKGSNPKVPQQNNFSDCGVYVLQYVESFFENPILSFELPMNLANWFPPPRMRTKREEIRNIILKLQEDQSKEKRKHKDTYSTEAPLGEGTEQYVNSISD

[10] = target: Sentrin-specific protease 7 (Homo sapiens) (UniProt Q9BQF6); test: SENP7 protease inhibitors, retest, confirmation, biochemical, luminescence, single concentration (AID 488917;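 active = mean inhibition above about 50% in the one-dose retest, limit read from the data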); settings: recombinant SENP7, Z-RLRGG-aminoluciferin luminescence, 40 min; at 12.5 µM; stronger effect = higher value
Chain of Sentrin-specific protease 7 (Homo sapiens) (Q9BQF6 706-1050 limits assumed): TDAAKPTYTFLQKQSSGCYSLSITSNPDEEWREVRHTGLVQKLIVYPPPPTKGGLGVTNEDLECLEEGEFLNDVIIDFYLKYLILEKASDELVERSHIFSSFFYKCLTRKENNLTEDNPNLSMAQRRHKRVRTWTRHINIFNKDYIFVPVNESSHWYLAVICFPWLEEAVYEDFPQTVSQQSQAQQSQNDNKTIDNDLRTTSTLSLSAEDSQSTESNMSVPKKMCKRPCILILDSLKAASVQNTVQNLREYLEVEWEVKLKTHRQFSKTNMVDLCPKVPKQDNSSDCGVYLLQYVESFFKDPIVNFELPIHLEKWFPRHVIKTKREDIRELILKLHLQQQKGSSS

Caspase-3 (Homo sapiens) = Caspase-3 (Homo sapiens) (UniProt P42574); test: caspase-3 protease inhibitors, confirmation, selectivity assay for SENP inhibitor project, biochemical, single concentration (AID 488918;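 active = mean inhibition above about 50%, limit read from the data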;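 note: plate controls were enzyme with DMSO for no effect and wells without caspase-3 for full effect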); settings: purified caspase-3, Z-DEVD-aminoluciferin luminescence, 60 min; at 12.5 µM; stronger effect = higher value
Chain of Caspase-3 (Homo sapiens) (P42574 28-227 limits assumed): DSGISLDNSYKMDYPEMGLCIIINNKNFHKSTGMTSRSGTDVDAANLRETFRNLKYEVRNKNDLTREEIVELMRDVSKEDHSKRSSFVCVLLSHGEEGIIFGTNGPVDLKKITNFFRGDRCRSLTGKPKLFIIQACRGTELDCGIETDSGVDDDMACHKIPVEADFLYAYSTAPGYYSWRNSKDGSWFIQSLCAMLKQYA

[11] = luciferase luminescence interference by compounds, confirmation, artefact control for SENP inhibitor project, biochemical, single concentration, SENP8 reaction pre-completed (AID 488919;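 active = mean inhibition above about 50% when retested at one dose, limit read from the data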;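 note: plate controls were DMSO wells with completed reaction for no effect and substrate without enzyme for full effect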); settings: Pre-incubated SENP8/Z-RLRGG-aminoluciferin, at 12.5 µM, stronger effect = higher value

CCCCCn1c(=O)c(C(=O)Nc2c(C)n(C)n(-c3ccccc3)c2=O)c(O)c2ccccc21
inhibition [1]: 42.9% (active)
activation (fluorescence interference) [2]: -2.75% (inactive)
IC50 [3]: > 100 µM (inactive)

O=Cc1cn(Cc2ccc(F)cc2Cl)c2ccccc12
inhibition [4]: 35.1% (active)

CCOC(=O)c1ccc(-[n+]2c(-c3ccccc3)cc(-c3ccccc3)cc2-c2ccccc2)cc1
inhibition [4]: 23.6% (active)

C/C=C(\C)C(=O)OC1C(C)=C2C(C1OC(=O)CCCCC)C(C)(OC(C)=O)CC(OC(=O)CCC)C1(O)C2OC(=O)C1(C)O (configuration not stated)
inhibition [4]: 24.1% (active)

CC(Cc1ccccc1)NCCC(c1ccccc1)c1ccccc1 (configuration not stated)
inhibition [1]: 12.8% (inactive)
activation (fluorescence interference) [2]: 7.45% (inactive)
inhibition [5]: 87.6% (active)
inhibition (PEG-3 [6]): 98%
inhibition (PEG-3 [7]): 98.9%

Cc1cccc(-n2c(O)c(/C=C3/C(c4ccccc4)=Nc4ccccc43)c(=O)[nH]c2=O)c1
inhibition [4]: 35.8% (active)

CCOc1ccc(-c2cc(C)[n+](CCc3ccc(OC)c(OC)c3)c(-c3ccc(OCC)cc3)c2)cc1
inhibition [4]: 35.8% (active)

Brc1ccc2c(c1)C(OC1CN3CCC1CC3)c1ccccc1CS2 (configuration not stated)
inhibition [4]: 33.8% (active)

CN(C)c1ccc(-[n+]2c(-c3ccccc3)cc(-c3ccccc3)cc2-c2ccccc2)cc1
inhibition [4]: 23.3% (active)

COc1cc2c(cc1OC)-c1c(OC)c(OC)c(OC)c3ccnc(c13)C2=O
inhibition [4]: 23.6% (active)

C/C(=N/O)c1ccc2ccc3ccccc3c2c1
inhibition [8]: 64.6% (active)
inhibition [9]: 61.5% (active)
inhibition [10]: 79.5% (active)
inhibition (Caspase-3 (Homo sapiens)): 19.2% (inactive)
inhibition [11]: 30.7% (inactive)

CCn1nc(/C=C/c2ccccc2)nc2c(=O)n(C)c(=O)nc1-2
inhibition [4]: 24.6% (active)
